Measured values reported in PubChem BioAssay AID1861 (The Scripps Research Institute Molecular Screening Center, 2009).
Several values for one entry are separate records, joined by “and”; a condition that tells them apart may be missing. Equal entries are not always repeated. Screen size: about 290,000 compounds; about 3,100 (1.1%) were called active. Cut-off read from the data, not from the text of the source: active = inhibition above about 16% (passing the limit was not always enough); inactive = the rest. The full list was thinned out, with actives kept by preference. Some structures have more than one record in an assay (separate samples or runs), and their calls can disagree. Where a SMILES comes first, the peptide text is derived from it. [ ]: non-standard residue; d: D form. The star is where a group is joined. ξ: configuration not given here. Cbz = O=C(OCc1ccccc1)*; ξL = CC(C)CC(N)C(=O)O; ξP = O=C(O)C1CCCN1

Biological target: Neuropeptides B/W receptor type 1 (Homo sapiens) (UniProt P48145)
Sequence (P48145 whole entry, looked up): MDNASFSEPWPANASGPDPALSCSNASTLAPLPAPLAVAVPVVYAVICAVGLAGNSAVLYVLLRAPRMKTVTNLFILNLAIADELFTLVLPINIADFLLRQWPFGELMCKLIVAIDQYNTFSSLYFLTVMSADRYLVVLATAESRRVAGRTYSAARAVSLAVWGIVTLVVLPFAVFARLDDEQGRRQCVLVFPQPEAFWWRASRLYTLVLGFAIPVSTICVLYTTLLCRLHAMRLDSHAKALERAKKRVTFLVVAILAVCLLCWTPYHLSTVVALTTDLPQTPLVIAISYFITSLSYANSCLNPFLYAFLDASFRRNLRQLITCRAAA
Assay: GPR7 receptor antagonists, primary screen, cell-based, fluorescence, single concentration (AID 1861);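 note: cells stimulated with the agonist NPW; 0% = agonist with vehicle and 100% = vehicle without agonist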
Settings: GPR7-expressing cells, fluorescence antagonist assay; at 4.4 µM; stronger effect = higher value

Compound | inhibition
Cc1ccc(CS(=O)(=O)c2ncc(Cl)c(C(=O)Nc3nnc(C)s3)n2)cc1 | -20.2% (inactive)
Cc1cc(C)cc(N(CC(=O)NCCSCc2ccco2)S(C)(=O)=O)c1 | -3.97% (inactive)
CSCc1ccc(C(=O)Nc2cc(C)cc(C)c2)cc1 | 3.49% (inactive)
COc1ccc(C(=O)NC(=S)N2CCCCC2c2cccnc2)cc1OC (stereo unspecified) | -2.66% (inactive)
CCCCNC(=O)CSc1nc2ccc(NC(=O)CSc3nnc(COc4ccccc4C)n3C)cc2s1 | 8.43% (inactive)
COc1ccc(CC(NC(C)=O)C(=O)NC2CCN(C(=O)c3ccc(OC)c(OC)c3)CC2)cc1OC (stereo unspecified) | 1.05% (inactive)
O=C(NC(=S)NC1CCCCC1)c1ccc(Cl)cc1 | -18.6% (inactive)
CCNC(=O)c1cnn(-c2ccccc2)c1-c1ccccc1 | -4.37% (inactive)
CCOc1ccc(N=C2SC(C(=O)O)CC(=O)N2C)cc1 (stereo unspecified) | -6.69% (inactive)
COc1ccc(Nc2ncc(F)c(N3CCOCC3)n2)cc1 | -9.42% (inactive)
Cc1cc(C)cc(OCC(=O)NC(C)c2ccccc2)c1 (stereo unspecified) | -3.54% (inactive)
NC(=O)C1CCN(C(=O)/C(=C/c2ccco2)NC(=O)c2ccccc2)CC1 | -7.3% (inactive)
Cc1ccc(C(=O)NCC(=O)OCC(=O)NC2CCCCCCC2)cc1 | -6.33% (inactive)
COc1cccc(C(=O)NNC(=O)c2cccc(F)c2)c1 | -2.7% (inactive)
COc1cccc(C(C(=O)NC2CCCC2)N(C(=O)c2ccco2)c2cccc(C(C)=O)c2)c1OC (stereo unspecified) | 2.78% (inactive)
O=C(c1ccccc1)N1CCC(CC2CC(c3ccc(Cl)cc3)=NO2)(C(=O)NCC2CCCCC2)CC1 (stereo unspecified) | -2.72% (inactive)
CC1C=CCC2C(=O)N(c3cccc(C(=O)N4CCCCCC4)c3)C(=O)C12 (stereo unspecified) | 3.08% (inactive)
CC(=O)Nc1ccc(S(=O)(=O)N(C)CC(=O)NCCC2=CCCCC2)cc1 | 26.4% (active)
Cc1ccc2nc3n(c(=O)c2c1)CCC3 | -5.32% (inactive)
CCOc1ccc(NC(=S)N2CCC(NC(=O)c3ccccc3)CC2)cc1 | -6.68% (inactive)
COc1ccc(C)cc1NC(=O)Nc1ccccc1SC | -7.07% (inactive)
Cc1cccc(NC(=O)c2ccc3nsnc3c2)c1C | 4.08% (inactive)
COc1ccc2c(CC(=O)OCC(=O)NC(N)=O)coc2c1 | -8.77% (inactive)

Compound | inhibition
c1ccc(-c2cc(-c3nnc4sc(-c5ccccn5)nn34)[nH]n2)cc1 | -17.3% (inactive)
O=c1cc(CSc2ccccn2)nc(N2CCN(c3ccccc3)CC2)[nH]1 | -6.4% (inactive)
O=C(NC1CCCC1)C(c1ccco1)N(C(=O)c1csnn1)c1ccccc1 (stereo unspecified) | -7.05% (inactive)
COc1ccccc1C(=O)OCC(=O)NCCNC(=O)COC(=O)c1ccccc1OC | 1.57% (inactive)
CCOC(=O)N1CCN(C(=O)C(C)NC(=O)c2ccco2)CC1 (stereo unspecified) | -2.9% (inactive)
Oc1ccccc1N1CCN(c2ncnc3sc(-c4ccccc4)cc23)CC1 | -12.8% (inactive)
COc1ccccc1C(=O)N1C(CC(=O)Nc2ccccc2C)C(=O)NC2CCCCC21 (stereo unspecified) | -5.63% (inactive)
Cc1ccc(O)c(NC(=O)COc2cc(C)ccc2C)c1 | 10.6% (inactive)
CCc1ccc(OCC2c3cc(OC)c(OC)cc3CCN2C(C)=O)cc1 (stereo unspecified) | 45.6% (active)
COc1ccc(CC(=O)Nc2cc(S(=O)(=O)N3CCCCC3)ccc2N2CCN(C)CC2)cc1 | 19.6% (active)
CCCCCCCCCCOC(=O)Cn1c(COc2ccc(C)cc2)[n+](C)c2ccccc21 | 19.5% (inactive)
CC(C)CC(NC(=O)C1CCCN1C(=O)[C@@H](C)NC(=O)OCc1ccccc1)C(=O)NCC(N)=O (stereo partly specified) (Cbz-[dA][ξP][ξL]G-NH2) | 2.31% (inactive)
COc1ccc(C(=O)CSc2nnc(COc3ccccc3)n2Cc2ccco2)cc1 | 42.3% (active)
COCCOC1CCN(C(=O)c2ccc(OC)c(OC3CCN(C(C)C)CC3)c2)CC1 | -13.7% (inactive)
O=C(NCCCN1CCOCC1)c1ccc2c(c1)N(Cc1cccc(F)c1)C(=O)c1ccccc1S2 | 24.4% (active)
Oc1ccccc1CNc1ncc(Br)cc1Br | -17.9% (inactive)
COc1ccc(CC(=O)NC(C)CCc2ccccc2)cc1 (stereo unspecified) | -6.45% (inactive)
Cc1ccc(CN2CCN(Cc3cn(C)nc3-c3ccccc3)CC2CCO)o1 (stereo unspecified) | -17.8% (inactive)
O=C(CN1CCC(NC(=O)Nc2ccccc2)CC1)Nc1cccc([N+](=O)[O-])c1 | -1.48% (inactive)
C[C@H](NC(=O)C1CC(=O)N(c2ccc3c(c2)OCO3)C1)C(=O)NCc1ccco1 (stereo partly specified) | 1.22% (inactive)
Cc1ccc(SCc2cc(=O)[nH]c(N3CCCCC3)n2)cc1 | 25.9% (active)
CNS(=O)(=O)c1cccc(C(=O)NCC2CCCCC2)c1 | 5.35% (inactive)
CCOc1ccc(NC(=O)CC2NCCNC2=O)cc1 (stereo unspecified) | -18.5% (inactive)

Compound | inhibition
Cc1cc(C)cc(NC(=O)C2CCCN(S(=O)(=O)c3ccc4[nH]c(=O)ccc4c3)C2)c1 (stereo unspecified) | -6.12% (inactive)
CCC(=O)c1ccc(N2CCN(C(=O)c3cc([N+](=O)[O-])ccc3F)CC2)c(F)c1 | 8.34% (inactive)
COc1cccc(CNCCc2c[nH]c3ccccc23)c1OCc1ccccc1F | 39.6% (active)
COc1ccc(NC(=O)/C(Cl)=C(/Cl)S(=O)Cc2ccc(C)cc2)cn1 (stereo unspecified) | 57.6% (active)
COc1ccccc1N(CC(=O)N/N=C(\C)c1ccccc1O)S(=O)(=O)c1ccc(C)cc1 | -9.35% (inactive)
COc1cccc(/C=N/Nc2ccc(Cl)nn2)c1 | -14.8% (inactive)
CN(c1ccccc1)S(=O)(=O)c1ccc(NC(=O)COc2ccccc2)cc1 | 1.02% (inactive)
Cc1ccc(-c2c[n+](CC(=O)Nc3ccccc3)c3n2CCC3)cc1 | -3.52% (inactive)
CCCCCCn1c(CN2CCCCC2)nc2c1c(=O)n(C)c(=O)n2C | 0.86% (inactive)
CCC(C)c1ccccc1NC(=O)CN(C)CC(=O)Nc1ccccc1SC (stereo unspecified) | 31.4% (active)
OC(CN1C2=NCCCN2c2ccccc21)c1ccc(Br)cc1 (stereo unspecified) | 13.8% (inactive)
COCCn1cnc2c1c(=O)n(CC(=O)NN)c(=O)n2Cc1ccccc1 | -7.23% (inactive)
CC(C)(C)NCc1cc(Br)ccc1OC1CCCC1 | 22.3% (active)
CCOC(=O)N1CCN(S(=O)(=O)c2ccc(OC)cc2)CC1 | -0.89% (inactive)
CCCC(C)c1nnc(NC(=O)C2CC(=O)N(c3ccc(OCC)cc3)C2)s1 (stereo unspecified) | 0.56% (inactive)
CCc1ccc(N(C(=O)c2csnn2)C(C(=O)NC2CCCCC2)c2ccncc2)cc1 (stereo unspecified) | 22.7% (active)
CC(=O)Nc1cccc(Nc2nc(-c3cccs3)nc3ccccc23)c1 | -8.63% (inactive)
N=c1c2c(-c3ccccc3)c(-c3ccccc3)n(Cc3ccccc3)c2ncn1CCCO | 27.3% (active)
Cc1ccc(C(=O)C[n+]2cc(-c3ccccc3)n3c2CCCCC3)cc1 | 16.2% (inactive) and 28.1% (active)
CCNC(=S)N(CCN(CC)CC)Cc1cc2cc3c(cc2[nH]c1=O)OCCO3 | -10.2% (inactive)
COCCNC(=O)c1ccc2c(c1)ncn2-c1ccc(C)c(Cl)c1 | 0.48% (inactive)
Cc1ccc(NC(=O)CSc2nc(CSc3ccc(C)cc3)cc(=O)[nH]2)cc1 | -13.7% (inactive)
O=C(NCC(=O)N(c1ccccc1)C(C(=O)NCC1CCCO1)c1ccccc1)c1cccs1 (stereo unspecified) | -0.97% (inactive)

Compound | inhibition
Cc1ccc(S(=O)(=O)NCc2ccc(C(=O)NC3CCC(C)CC3)cc2)cc1 (stereo unspecified) | -11.8% (inactive)
CCOCCCNC(=O)c1ccc(CS(=O)(=O)c2cccc(C(F)(F)F)c2)o1 | 6.51% (inactive)
CCc1nc2ccc(C(=O)N3CCN(c4cccc(Cl)c4)CC3)cc2nc1CC | -5.19% (inactive)
Cc1occc(=O)c1OCc1c(Cl)cccc1Cl | -7.63% (inactive)
O=C(CN1CCN(C(=S)NC2CCCC2)CC1)Nc1ccc(Oc2ccccc2)cc1 | 22.4% (active)
COc1ccc(-c2cn(-c3ccc(OC)cc3)c(=S)[nH]2)cc1 | 10.2% (inactive)
CC(C)CN(C(=O)c1cccc(S(=O)(=O)N2CCCCC2)c1)C1CCS(=O)(=O)C1 (stereo unspecified) | 3.39% (inactive)
O=C(NCCCN1CCN(c2ccc(F)cc2)CC1)Nc1ccc([N+](=O)[O-])cc1 | 25.5% (active)
COc1ccc(C2CC(=O)Nc3cc(C)c(C)cc32)c(OC)c1OC (stereo unspecified) | -2.76% (inactive)
COc1cccc(-n2c(SCC(=O)c3c[nH]c4ccccc34)nc3ccccc3c2=O)c1 | -11.6% (inactive)
Nc1nnc(SCC(=O)Nc2ccc3nc(SCC(=O)Nc4ccccc4)sc3c2)s1 | 30.6% (active)
Cc1ccnc(N2C(=O)c3ccccc3C2Nc2ccc3c(c2)OCCO3)c1 (stereo unspecified) | -8.69% (inactive)
N=c1n(CCc2ccccc2)c2ccccc2n1Cc1ccccc1F | 21.8% (active)
O=C(NCc1nnc(SCC(=O)N2CCCCCC2)o1)c1ccc(F)cc1 | -18.2% (inactive)
Cc1ccc(NC(=S)N(Cc2ccco2)C(C)c2cccs2)cc1 (stereo unspecified) | -21.7% (inactive)
COc1ccc(OC)c(NC(=O)CN(C)CCOc2ccc(Br)cc2)c1 | 17.7% (inactive)
CS(=O)(=O)c1ccc(-c2nnn(CC(=O)Nc3ccc4c(c3)OCCO4)n2)cc1 | 11.6% (inactive)
COc1ccc(C(=O)NC2CC2)cc1OC1CCN(Cc2cnn(C)c2)CC1 | 0.96% (inactive)
CC(=O)NCCC(=O)Nc1nc(-c2ccc3c(c2)OCCO3)cs1 | 21.3% (inactive)
Cc1ccc(NC(=S)NCCc2ccc(Cl)cc2)c(C)c1 | -19.2% (inactive)
CC1CN(C(=O)c2cc(COc3c(F)cccc3F)on2)CCN1C (stereo unspecified) | 5.39% (inactive)
COc1ccc(C2Nc3ccccc3C(=O)N2Cc2ccccc2)cc1Cn1nnc2ccccc21 (stereo unspecified) | 28.4% (active)
